Source: PubChem (National Center for Advancing Translational Sciences (NCATS))
KDM5B inhibitor: Primary screen for KDM5B Histone Demethylases FDH-coupled qHTS. KDM5B demethylase, FDH-coupled NADH fluorescence (FDH is formaldehyde dehydrogenase). 220,000 compounds, 2.6% hits. AID 1347165, 2019. Potency, µM (doses to about 57.7 µM), hits mostly inhibitors; active = well fitted inhibition curve with a large enough effect; note: 0% is about no effect; nearly all actives have a fitted effect of over 70% in size
Target sequence (Q9UGL1 whole entry, looked up): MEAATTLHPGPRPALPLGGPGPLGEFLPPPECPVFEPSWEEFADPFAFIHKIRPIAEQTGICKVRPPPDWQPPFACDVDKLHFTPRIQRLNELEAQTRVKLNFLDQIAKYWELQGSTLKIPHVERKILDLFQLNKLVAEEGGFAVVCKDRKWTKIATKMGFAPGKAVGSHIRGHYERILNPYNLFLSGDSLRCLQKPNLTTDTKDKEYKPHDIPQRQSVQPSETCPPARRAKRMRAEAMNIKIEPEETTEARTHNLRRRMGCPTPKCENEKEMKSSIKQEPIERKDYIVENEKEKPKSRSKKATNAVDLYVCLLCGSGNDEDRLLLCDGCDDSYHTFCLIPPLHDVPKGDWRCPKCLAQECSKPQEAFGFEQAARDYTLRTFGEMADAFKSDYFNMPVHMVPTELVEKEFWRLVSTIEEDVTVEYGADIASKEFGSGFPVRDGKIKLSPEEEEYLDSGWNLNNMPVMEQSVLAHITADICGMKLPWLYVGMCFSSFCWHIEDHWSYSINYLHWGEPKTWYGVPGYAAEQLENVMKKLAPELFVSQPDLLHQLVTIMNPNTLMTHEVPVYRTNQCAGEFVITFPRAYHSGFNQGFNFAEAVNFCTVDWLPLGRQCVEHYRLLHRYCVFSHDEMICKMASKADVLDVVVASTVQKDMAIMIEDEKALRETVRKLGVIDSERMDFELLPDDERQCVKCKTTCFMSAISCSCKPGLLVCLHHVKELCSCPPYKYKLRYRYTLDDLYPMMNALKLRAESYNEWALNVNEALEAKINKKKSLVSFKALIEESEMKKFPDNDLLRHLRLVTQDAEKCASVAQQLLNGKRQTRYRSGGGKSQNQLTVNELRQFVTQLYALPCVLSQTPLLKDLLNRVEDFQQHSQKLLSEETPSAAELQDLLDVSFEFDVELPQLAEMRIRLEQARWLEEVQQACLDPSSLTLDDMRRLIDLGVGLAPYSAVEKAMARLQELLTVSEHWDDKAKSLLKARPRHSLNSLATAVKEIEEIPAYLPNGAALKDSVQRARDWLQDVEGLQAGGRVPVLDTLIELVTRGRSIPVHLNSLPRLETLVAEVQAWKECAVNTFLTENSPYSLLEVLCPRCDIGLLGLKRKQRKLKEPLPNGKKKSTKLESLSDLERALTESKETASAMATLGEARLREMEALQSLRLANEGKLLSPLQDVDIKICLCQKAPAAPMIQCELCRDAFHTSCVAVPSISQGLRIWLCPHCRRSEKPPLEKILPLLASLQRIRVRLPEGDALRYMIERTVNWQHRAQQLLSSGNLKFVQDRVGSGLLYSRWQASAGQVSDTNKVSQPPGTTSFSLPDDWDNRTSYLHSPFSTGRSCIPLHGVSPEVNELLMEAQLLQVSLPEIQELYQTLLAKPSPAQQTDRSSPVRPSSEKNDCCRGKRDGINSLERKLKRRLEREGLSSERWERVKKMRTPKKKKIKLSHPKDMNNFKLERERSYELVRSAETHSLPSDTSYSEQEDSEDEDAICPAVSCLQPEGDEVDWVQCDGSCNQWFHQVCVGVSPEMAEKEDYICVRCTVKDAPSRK
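Inhibition is measured as reduced NADH fluorescence generation from FDH coupling to formaldehyde release. Truncated KDM5BΔAP at 200 nM final acts on H3K4me3 peptide (12.5 µM in substrate mix) in pH 7.5 HEPES buffer with Tween-20, 30 min, room temperature.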
An asterisk follows results filed as active; i = inactive. The entries come from a sample that favours hits as a whole. Potency is the fitted concentration of half-maximal effect.

SMILES | KDM5B inhibitor
Cc1noc(-c2cn(C3CCCN(C(=O)c4ccc5[nH]ccc5c4)C3)nn2)n1 (centres undefined) | i
Cn1cc(CC(=O)N2CCCc3ncc(C(=O)Nc4cccc(C(F)(F)F)c4)cc32)c2ccccc21 | 22µM*
COc1cncc(-c2cn(C)c(=O)n3cc(CNc4ccccc4)nc23)c1 | i
COC(=O)c1c(C)[nH]c(C(=O)OCC(=O)Nc2ccc(Cl)cn2)c1C | i
O=C(C1CCCCC1)N1CC[C@H]2COC(=O)N2c2cc(F)ccc2C1 | i
Cc1ccccc1NC(=O)CSc1nc(-c2ccc(F)cc2)c2cccc(C)c2n1 | i
CCNC(=O)O[C@@H]1CO[C@H]2[C@@H]1OC[C@@H]2NS(=O)(=O)c1ccc2ccccc2c1 | i
Cn1nccc1C(=O)N1CCNc2cnc(Nc3ccccc3)nc2C1 | i
CN(CCc1noc(C(=O)NCc2ccc(F)cc2)n1)C(=O)Nc1cccc(Br)c1 | i
O=C(NC1CCCN(c2nc3ncccc3o2)C1)c1ccc(Cl)nc1 (centres undefined) | i
CC(C)NC(=O)c1nc(-c2ccsc2)c2cnccn12 | 40µM*
O=C(Nc1ccc(F)cc1)C1CCCN1c1nc2ncccc2o1 (centres undefined) | i
Cc1nn(-c2ccc(F)cc2)c(Oc2cccc(F)c2)c1CCC(=O)NC(C)C | i
Cc1cccc2c1nc1n2[C@@H](CNC2CCC2)COC1 | i
O=C(Cc1ccc(Cl)cc1Cl)N1CCN(c2ccccc2O)CC1 | i
COc1ccc(CCN[C@H]2CS(=O)(=O)C[C@@H]2S(=O)(=O)c2ccc(C)cc2)cc1OC | i
Cc1ccc(CNCCC2=CCCCC2)s1 | i
CC(=O)N1CCCC2(C1)CN(C)c1ccc(C(=O)NC(C)C)cc12 (centres undefined) | 35µM*
Cc1ccccc1NS(=O)(=O)c1ccc(C(=O)NCc2cccnc2)cc1 | i
Cc1ccc(OC2(C(=O)O)CCN(C(=O)C3CCOCC3)CC2)cc1 | i
c1ccc(-c2noc(-c3nc(-c4ccc5c(c4)OCO5)no3)n2)cc1 | i
CC1CCN(S(=O)(=O)c2cc3cc(F)ccc3oc2=O)CC1 | i
O=C(NCc1ccc(N2CCCC2)nc1)c1ccc(O)c(Cl)c1 | i
CC(C)c1cc(C(=O)NCC2CCN(c3cnn(C)c(=O)c3)C2)n(C)n1 (centres undefined) | i
Cc1ccc(CN2CCN(c3nc(C)ccc3C#N)CC2CCO)cc1 (centres undefined) | 18µM*
SMILES | KDM5B inhibitor
COc1ccc(NS(=O)(=O)c2cc(-c3n[nH]c(=O)c4c3CCCC4)ccc2C)c(OC)c1 | i
COc1ccc(CNC(=O)Cn2c(=O)nc(-c3ccccc3)c3ccccc32)cc1OC | i
COc1ccc(C(=O)N[C@@H](Cc2ccccc2)C(=O)N2CCCOCCNC(=O)CC2)cc1 | i
Cc1ccccc1-c1[nH]nc2ncc(-c3cccnc3)nc12 | 45µM*
Cc1nn2c(c1-c1ccccc1Oc1ccccc1)N(C(=O)c1ccc(F)cc1)CCC2 | i
O=C(NCCc1ccccc1)c1nc(-c2ccc(Cl)cc2)n2c1CCCCC2 | i
Cc1nnc(-c2cc(-c3cccc(O)c3)ccn2)n1-c1ccccc1 | i
COc1cccc(CN2CC3(CCN(C)C3)c3cc(C(=O)NC4CCCCC4)ccc32)c1 (centres undefined) | 35µM*
CCOc1ccc2oc(C(=O)N3CCN(CC(=O)Nc4ccc(C)cc4)CC3)c(C)c2c1 | i
Cc1ccc2oc(=O)n(CCC(=O)N3CCc4c(nc(C)[nH]c4=O)C3)c2c1 | i
COc1ccc(-c2cn(C)c(=O)n3cc(CN4CCNC(=O)C4)nc23)cc1 | 28µM*
O=C(Cc1cccc2cccnc12)NCC1CC1 | i
CCC1Oc2ccc(NC(=O)C(C)C)cc2CN(Cc2ccccc2F)C1=O (centres undefined) | i
COc1ccc(C(=O)Nc2nc3c(s2)C[C@@H]2[C@](C)(CO)[C@H](O)CC[C@@]2(C)[C@@H]3CC(=O)N2CCC(C)CC2)cc1 | 28µM*
O=C(Cn1nc(N2CCCCC2)c2ccccc2c1=O)Nc1ccc2c(c1)OCCO2 | i
CCOc1ccc(-c2ccnc(N3CCC(NC(C)=O)CC3)n2)cc1C(=O)O | 32µM*
COc1ccc(NC(C)=O)cc1NC(=O)/C=C/c1ccc2ccccc2n1 | i
Cn1cc(-c2cccc(CCOc3cnc4c(ccn4CC(=O)O)c3)c2)cn1 | 40µM*
COc1ccc2c(c1)c(C(C(=O)O)N1CCC(Cc3ccccc3)CC1)cn2CC(=O)O (centres undefined) | i
Cc1cc2ccccc2n1CC(=O)NCC1CCC(C(=O)O)CC1 (centres undefined) | i
Cn1cc(CNC(=O)C[C@@H]2C[C@H]3O[C@H](CNC(=O)NC4CCCCC4)[C@@H](O)[C@H]3O2)cn1 | i
COc1cccc(-c2nccc3c(=O)cc(N4CCOCC4)oc23)c1 | 35µM*
O=C(CN1CCCc2nc(C3CC3)ncc2C1=O)NCCCN1CCOCC1 | i
CC(NC(=O)c1ccc2ccccc2n1)c1ccc(Cl)c(Cl)c1 (centres undefined) | i
CCOC(=O)C1CCCN(C(=O)Cc2ccc(N(Cc3ccccc3)C(=O)c3ccco3)cc2)C1 (centres undefined) | i
SMILES | KDM5B inhibitor
Cc1ccccc1C(=O)N1CCC(N2CCCCCC2=O)CC1 | 20µM*
COc1ccccc1-c1nnc(SC(C(=O)N2CCOCC2)c2ccccc2)n1C1CCCCC1 (centres undefined) | i
CC1(C(=O)NCc2cccnc2)CCc2cnc(NCc3ccccc3)nc21 (centres undefined) | 32µM*
NC(=O)NCCC(=O)N1CCc2onc(C(c3ccccc3)c3ccccc3)c2C1 | i
Cc1noc(-c2ccccc2Cl)c1C(=O)NCc1cc(F)cc(F)c1 | i
Cn1c2c(c3ccccc31)CN(C(=O)Nc1ccc(Cl)cc1Cl)CC2 | 22µM*
COc1cc(/C=C/C(=O)c2ccc(C#N)cc2)cc(Br)c1O | i
CC(C)N(c1ccccc1)c1ccc(NC(=O)c2cccc(N(C)C)c2)cc1 | i
COc1ccc(-c2ccc3nc(-c4cc(F)cc(F)c4)oc3c2)c(OC)c1OC | i
O=C(NC1CCc2nnc(C3CC3)n2CC1)c1cc(C2CC2)[nH]n1 (centres undefined) | i
COc1cccc(CCC(=O)N2CCC(c3noc(-c4cnccn4)n3)C2)c1 (centres undefined) | i
CCOc1ccc(NC(=O)N2CCN(Cc3nc(-c4ccccc4)oc3C)CC2)cc1 | i
Cc1ccc(-c2ccc3nnc(CNC(=O)c4ccc(F)cc4)n3n2)cc1 | 25µM*
Cc1cccc(C)c1NC(=O)c1cc2cc(Br)ccc2oc1=O | i
CCCCn1c(=O)[nH]c(=O)c2c1nc(CSc1nnc(-c3ccco3)n1C1CCCCC1)n2CC | i
CC(C)c1cc(NCC2CCCCCN2)nc(N)n1 (centres undefined) | i
CS(=O)(=O)N1CCc2ccc(C(=O)N3CCN(Cc4ccc5c(c4)OCO5)CC3)cc21 | i
CCOc1cc(=O)n2c(c1C(=O)NCCOC)CCCCC2 | i
O=C(c1cnn2ncccc12)N1CCOCC1 | i
COc1ccccc1CC(=O)NCC(=O)N1CCN(c2ccccn2)CC1 | 25µM*
CNC(=O)c1ccc2c(c1)NC(=O)CS2 | i
O=C(NCc1nnc2ccc(-c3ccccc3)nn12)c1ccccc1Cl | 28µM*
COc1ccc(Cl)cc1NC(=O)c1ccc(F)c(S(=O)(=O)N2CCCC2)c1 | i
